# High-throughput results (PubChem BioAssay)
# Cycloheximide cs: Cycloheximide Counterscreen for Small Molecule Inhibitors of Shiga Toxin; cell reporter, cycloheximide protein synthesis inhibition counterscreen; max response, %; 300,000 tested, 12% active; in the data active = max response mostly above about 13%, no sharp cut-off; inactive = mostly below about 14%; note: read at 38.3 µM for the half of the compounds with a filed dose; 0% is about no effect
# Shiga toxin inh: A qHTS for Small Molecule Inhibitors of Shiga Toxin; Vero cells, Shiga toxin protein synthesis inhibition reporter; inhibition, % at 38.7 µM; 290,000 tested, 9.2% active; AID 2315, 2010; in the data active = inhibition mostly above about 28%, no sharp cut-off; inactive = mostly below about 43%; note: 0% is about no effect
# NS1 function inh: qHTS Assay for Inhibitors of Influenza NS1 Protein Function. AID 2326, 2010. Potency, µM (series often up to 46.1 µM), for the others: at the top dose activity, positive = more growth. 270,000 tested, 0.4% active; note: potency is the fitted concentration of half-maximal effect; actives are rising curves; nearly all actives have a fitted effect of over 50% in size
#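 A cell-based growth assay was used: compounds that relieve NS1-induced slow growth of budding yeast raise OD600. Assay medium was yeast nitrogen base with ammonium sulphate and -URA supplement, pH 6.0, with 2% galactose.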
# SARS PLP yeast: qHTS of Yeast-based Assay for SARS-CoV PLP. 330,000 tested, 0.19% active. Potency, µM (titrated, usually from 32.9 µM), without a hit: top-dose activity, positive = growth rescue, actives largely listed as activators. S. cerevisiae expressing SARS-CoV PLpro, growth rescue; note: potency is the fitted concentration of half-maximal effect; 0% is about no effect; nearly all actives have a fitted effect of over 55% in size
# * hit, by the source's call; ? = inconclusive; / = no result shown; + = active, no number. Hits are enriched below; roughly 12% of the tested compounds scored in any of these assays. Unless noted, calls come from the whole dose curve.
SMILES,Cycloheximide cs,Shiga toxin inh,NS1 function inh,SARS PLP yeast
Cc1cc(C)nc(NC(=O)Nc2ccc(F)cc2F)n1,13.5*,16.8,2.0%,3.8%
Fc1ccc(Oc2ncccn2)c(F)c1,-3.7,14.7,15.1%,-3.5%
CCOC(=O)N1CCN(S(=O)(=O)c2cc([N+](=O)[O-])c(C)cc2C)CC1,-3.2,15.9,5.2%,12.1%
Cc1occc1C(=O)Nc1ccc(S(=O)(=O)N2CCN(C)CC2)cc1,3.8,-1.2,-6.4%,-4.2%
Nc1nccc(/C=C/c2c(Cl)cccc2Cl)n1,21.5,22.0,-3.7%,0.1%
CCOc1ccccc1NC(=O)CCC(=O)Nc1nnc(C2CCCCC2)s1,3.7,10.7,2.0%,11.3%
CCOC(=O)C1CCCN(C(=O)CN2C(=O)c3ccccc3S2(=O)=O)C1 (stereo not given),/,/,/,-0.2%
CCOc1ccc(NC(=S)c2ccncc2)cc1,15.0,25.9,-6.4%,-31.2%
O=C(N/C(=C\c1ccc([N+](=O)[O-])cc1)C(=O)N1CCCCC1)c1ccccc1Br,-4.0,-9.2,-19.7%,5.5%
N=c1c2c(ncn1Cc1ccco1)Oc1cc(O)ccc1C2c1ccccc1 (stereo not given),-1.4,-5.8,7.7%,1.1%
S=C(NCCc1cccc(Cl)c1)NC1CCCCC1,59.5*,76.6*,-89.3%,-3.6%
COc1ccc(CNCC(O)COc2ccc(C)cc2[N+](=O)[O-])cc1 (stereo not given),34.6*,69.1*,-6.2%,-4.7%
Clc1ccccc1-c1nc(-c2ccncc2)no1,26.3*,97.4*,-13.2%,-5.0%
O=[N+]([O-])c1ccccc1-c1ccc(C(=S)N2CCCCC2)o1,58.3*,62.5*,-2.1%,-1.3%
COc1cccc(OCc2nc(-c3cccc([N+](=O)[O-])c3)no2)c1,25.3*,45.8,/,-5.7%
COc1ccc(NS(=O)(=O)c2ccc(N3CCCC3)c(NC(=S)Nc3cccc(S(=O)(=O)N(C)C)c3)c2)cc1,33.4*,63.1*,?,-3.5%
N=C(N)S[C@H]1c2ccccc2-c2cc([N+](=O)[O-])ccc21,/,/,17.7%,/
O=C(NCc1ccccc1)c1ccc(-c2ccc(F)cc2)o1,25.2*,58.9*,-0.7%,-8.1%
COc1ccc(-c2nc(C#N)c(N3CCCCCC3)o2)cc1,17.2,31.1,-59.4%,-15.4%
CC(C)C(=O)N1CCN(c2ccc(NC(=O)c3cccs3)cc2Cl)CC1,12.1,24.8*,-8.4%,-0.3%
O=C(NC1CCCCCC1)c1ccc(N2CCCC2=O)cc1,20.6,74.4*,0.9%,2.8%
c1ccc(N/N=C2\CCCc3ccccc32)nc1,18.2,7.0,/,6.8%
O=C(NCc1ccccn1)Nc1cccc(Cl)c1,29.3*,43.4*,-22.8%,1.1%
O=C(Nc1ccc2c(c1)CCCN2C(=O)c1cccs1)c1cccc(F)c1,22.2*,47.0*,-22.1%,-37.3%
c1ccc(-c2cnnc(N3CCOCC3)n2)cc1,63.1*,68.2*,-2.0%,14.5%
SMILES,Cycloheximide cs,Shiga toxin inh,NS1 function inh,SARS PLP yeast
Cc1nn(C(=O)c2cccs2)c(N)c1-c1ccccc1,34.7*,67.8*,-51.9%,-48.2%
CCNC(=S)NNC(=O)c1cc(-c2ccc(OCC)cc2)nc2ccccc12,-12.5,-26.0,7.4%,-26.0%
N#C/C(=C\c1cccnc1)C(=O)Nc1ccc(O)cc1F,-4.4,-3.9,7.3%,1.9%
Cc1cc(C)n(-c2nc(N(c3ccccc3)c3ccccc3)nc(-n3nc(C)cc3C)n2)n1,-1.0,23.1,22.5%,11.9%
Cn1cc(C2CC(c3ccccc3)=NN2C(=O)c2ccccc2)c2ccccc21 (stereo not given),22.0*,41.0,-11.9%,9.7%
CC(=O)Nc1cc2c3c(c1)CC(=O)N3CCC2,9.8,6.4,7.0%,-2.2%
O=[N+]([O-])c1ccc(CSc2nnc(SCc3ccc(Cl)cc3)s2)cc1,1.4,-7.9,7.7%,30.9%
CC1(C)CC(=O)c2c(O)cc(OCc3ccc(Br)cc3)cc2O1,48.6*,69.6*,5.4%,-5.8%
COc1cccc(C(=O)Oc2ccc3ccc(O)cc3c2)c1,38.5*,/,-24.8%,0.4%
COC(=O)c1ccccc1NC(=O)NC1CCC(C)CC1 (stereo not given),16.3*,33.7*,0.9%,-1.4%
Cn1cc(Br)c(C(=O)Nc2nccs2)n1,26.8*,42.9*,2.3%,6.3%
CCN1CCc2c(sc(NC(=O)c3ccc(S(=O)(=O)N(C)CC4CCCO4)cc3)c2C(N)=O)C1 (stereo not given),2.6,-12.8,-6.4%,4.7%
O=C(CN1CCOCC1)NN1CC(=O)N(c2ccc(Cl)cc2)CC1=O,-1.9,-7.0,2.7%,0.0%
COC(=O)c1ccc(COc2ccc3c(C)c(C)c(=O)oc3c2C)o1,15.1*,65.0*,10.4%,-2.1%
CCCCCCCNC(=O)C1(CC2CC(c3cccc(Br)c3)=NO2)CCN(C(=O)C2CCCC2)CC1 (stereo not given),/,/,/,2.2%
CC(C)NC(=S)N/N=C/c1ccc(N2CCOCC2)cc1,11.7,-7.0,4.3%,5.8%
O=C(/C=C/c1ccc(Cl)cc1Cl)Nc1cccc(S(=O)(=O)NC2=NCCC2)c1,13.9*,43.8,/,-2.2%
CCOC(=O)c1cc2nc(Nc3ccc(OC)cc3)sc2s1,14.0*,57.8*,-6.5%,2.0%
CC(C)(C)n1ncc2c(=O)n(CC(=O)NCc3ccc(F)cc3)cnc21,27.0*,54.5*,7.1%,?
COc1ccc(CCNc2nc(-c3ccncc3)cs2)cc1OC,8.3,14.9,-33.0%,-5.2%
CCOc1ccc(-c2nc(=S)[nH][nH]2)cc1,41.1*,29.0,4.7%,10.8%
CCOc1ccccc1Oc1coc2cc(OC(=O)N(C)C)ccc2c1=O,36.1*,55.2*,-1.7%,2.2%
Cc1ccc(NS(=O)(=O)c2ccc(C(=O)N3CCCCCCC3)cc2)cc1,41.0*,99.4*,-3.3%,-3.0%
COC(=O)c1ccc(NC(c2ccc(Cl)cc2)P(=O)(OC)OC)cc1 (stereo not given),32.1*,20.3,-5.1%,-23.5%
Cc1oc2cc(O)ccc2c(=O)c1Oc1ccc2ccccc2c1,13.1,38.1*,-8.9%,-3.1%
SMILES,Cycloheximide cs,Shiga toxin inh,NS1 function inh,SARS PLP yeast
Cc1cc(C)cc(C(=O)OCC(=O)NCc2cccs2)c1,6.6,-3.0,-18.7%,-9.5%
CCN(CC)C(=O)C(=O)c1cccn1-c1ccccc1C#N,-1.9,-3.7,2.8%,-1.1%
Cc1ccc2c(=O)c(C(=O)NCc3cccs3)c[nH]c2c1,23.0*,51.0*,5.7%,8.2%
O=C(NNC1CC(=O)N(c2ccc(Br)cc2)C1=O)c1ccco1 (stereo not given),1.7,23.3,/,-7.5%
CN(C(=O)/C=C/c1ccc2c(c1)OCO2)c1ccccc1,41.7*,92.0*,/,-2.5%
Cc1cc(C)nc(SCC(=O)OC(C)C(=O)Nc2ccccc2)n1 (stereo not given),-2.1,-9.3,2.6%,-6.2%
CCCC(=O)Nc1nc(-c2ccc(Cl)s2)cs1,38.2*,28.0,/,-4.3%
Cc1ccccc1C(=O)Oc1cccc2c(O)cccc12,9.0,12.5,-101.3%,-14.4%
c1ccc(/C(=N/Nc2nc3ccccc3s2)c2ccccn2)cc1,/,/,-44.0%,/
COc1ccc(OC)c(NC(=O)C2CC(C)=C(C)CC2C(=O)O)c1 (stereo not given),0.6,4.0,?,-5.8%
O=C(c1ccco1)N1CCN(c2ncnc3c2cnn3-c2ccccc2)CC1,25.2*,40.9,-33.4%,-10.0%
CC1(C)CCCC2=C1CC1C(=O)N(N)C(=O)C1C2 (stereo not given),-1.3,-1.9,0.2%,1.4%
C=CCSC1=N/C(=C\c2ccc(C(=O)O)cc2)C(=O)S1,-3.1,-9.0,-1.9%,-0.4%
Cc1ccc(-c2cc(C(=O)Nc3cc(C)ccc3C)[nH]n2)c(O)c1,18.3*,30.2*,18.4%,29.9%
COc1ccccc1CNc1nc(=S)[nH]c2cc(OC)c(OC)cc12,23.2*,48.4*,10.3%,1.4%
